# Measured values as given in PubChem BioAssay.
# “And” between values parts separate entries of the source, which are not always exact repeats. Equal values may be shown once. The source made the active and inactive calls. Unless noted, no rule for the calls is given here.
# Key:
# [1] = system: Wnt5a (protein binding on small-molecule microarray); assay: small molecules binding Wnt5a protein – biophysical, small-molecule microarray, 635/667 nm fluorescence, primary screen (AID 1142); conditions: 635 nm fluorescence, higher = more signal;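 also: fluorescence read at 667 nm with signal to noise per printed feature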
# [2] = ATP-based viability of Huh7 replicon cells – cell-based, CellTiter-Glo luminescence, basal, 48 h, cytotoxicity control for HCV replication inhibitor project, primary screen (AID 1143); conditions: higher = more signal, called active from +8 up or from −8 down;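 also: Huh7 hepatoma cells carrying a hepatitis C replication reporter with no stimulus; test concentration not given here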
# [3] = Pseudomonas biofilm growth suppression – PAO1 strain, BacTiter-Glo luminescence, LB-PBS, primary screen (AID 1144); conditions: P. aeruginosa PAO1 biofilm, 12 h, higher = more signal
# [4] = basal CRE-LacZ reporter activity in PC12 – cell-based, unstimulated, primary screen (AID 1145); conditions: no forskolin, luminescence, 4.5 h, higher = more signal, called active from +8 up or from −8 down
# [5] = forskolin-driven CRE-LacZ activity in PC12 – cell-based, CRE-LacZ reporter, forskolin-stimulated, primary screen (AID 1146); conditions: luminescence, 4.5 h, higher = more signal, called active from +8 up or from −8 down;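 also: PC12 cells with 6xCRE LacZ reporter stimulated by forskolin 10 µM; beta-galactosidase reporter signal reflecting CREB driven transcription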
# [6] = molecular target: Streptavidin (Streptomyces avidinii) (UniProt P22629); assay: compounds binding control protein streptavidin – biophysical, small-molecule microarray, 635/667 nm fluorescence, artefact control for SMM compound annotation, primary screen (AID 1147); conditions: higher = more signal;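 also: signal reflects streptavidin binding to arrayed compounds as a control protein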
# [7] = probe aInhba binding on compound microarray – biochemical, small-molecule microarray, 635/667 nm fluorescence, primary screen (AID 1148); conditions: higher = more signal;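 also: score merges 667nm spot fluorescence with signal-to-noise for antibody binding to printed compounds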
# Torsin-1A (Homo sapiens) [8] = molecular target: Torsin-1A (Homo sapiens) (UniProt O14656); assay: TOR1A wild-type binding on microarray – cell lysate, small-molecule microarray, lysate, 635/667 nm, primary screen (AID 1149); conditions: COS7 hTOR1A-WT lysate, 635 nm fluorescence, higher = more signal
# Torsin-1A (Homo sapiens) [9] = molecular target: Torsin-1A (Homo sapiens) (UniProt O14656); assay: torsin A mutant lysate binding on microarrays – cell lysate, small-molecule microarray, COS7 lysate, 635/667 nm fluorescence, primary screen (AID 1150); conditions: COS7 hTOR1A mutant lysate, 635 nm fluorescence, higher = more signal;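 also: score pools 667 nm emission and signal to noise measuring lysate protein binding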
# [10] = system: Sonic hedgehog protein (Shh); assay: Sonic hedgehog microarray binding compounds – biochemical, small-molecule microarray, 635/667 nm fluorescence, primary screen (AID 1151); conditions: 635 nm fluorescence, higher = more signal;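 also: Shh protein binding to compounds spotted on small-molecule microarray slides; score combines spot fluorescence intensity with signal-to-noise across triplicate slides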
# Chain of Torsin-1A (Homo sapiens) (O14656 whole entry, looked up): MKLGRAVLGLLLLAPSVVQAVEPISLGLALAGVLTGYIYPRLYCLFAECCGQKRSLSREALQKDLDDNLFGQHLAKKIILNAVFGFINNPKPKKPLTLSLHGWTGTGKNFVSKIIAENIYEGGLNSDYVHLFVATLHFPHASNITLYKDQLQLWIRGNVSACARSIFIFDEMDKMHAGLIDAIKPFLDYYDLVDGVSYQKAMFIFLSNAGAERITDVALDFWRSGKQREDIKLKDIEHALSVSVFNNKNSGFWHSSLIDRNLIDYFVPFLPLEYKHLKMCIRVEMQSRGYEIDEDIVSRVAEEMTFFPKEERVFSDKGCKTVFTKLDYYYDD
# Chain of Streptavidin (Streptomyces avidinii) (P22629 whole entry, looked up): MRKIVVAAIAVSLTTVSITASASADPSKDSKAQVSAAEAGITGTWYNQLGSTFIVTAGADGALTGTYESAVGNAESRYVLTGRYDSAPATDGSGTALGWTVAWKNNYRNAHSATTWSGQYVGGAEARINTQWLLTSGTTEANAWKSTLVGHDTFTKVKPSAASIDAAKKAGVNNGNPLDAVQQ
Compound,composite z-score [1],z-score [2],z-score [3],z-score [4],z-score [5],composite z-score [6],composite z-score [7],composite z-score (Torsin-1A (Homo sapiens) [8]),composite z-score (Torsin-1A (Homo sapiens) [9]),composite z-score [10]
CC(C)C(=O)N[C@@H]1CCCN1C(=O)C=Cc1ccccc1,-0.0494,0.135 (inactive),1.06 (inactive),0.56 (inactive),0.685 (inactive),0.504,-0.0216,0.841,0.448,0.605
COC(=O)[C@H](C)NC(=O)CCC1CC(OC(=O)NCCc2ccc(F)cc2)CC2(CCCC(COC(=O)NCCCN3CCCC3=O)O2)O1 (stereo not given in full),0.29,-0.959 (inactive),0.0154 (inactive),-0.704 (inactive),0.597 (inactive),0.953,0.117,0.273,0.268,1.07
C=CCN(C(=O)C1N(c2ccc(CCO)cc2)C(=O)C2C(C(=O)O)C3C=CC21O3)c1ccc(OC)cc1 (stereo not given),-0.416 and -0.717,-0.0172 (inactive) and -1.2 (inactive),-0.143 (inactive) and -1.34 (inactive),0.333 (inactive) and -1.97 (inactive),-0.0772 (inactive) and -0.526 (inactive),-0.683 and -1.98,-0.0066 and -0.311,-1.29 and -2.7,-0.584 and -1.23,-0.141 and -1.28
CO[C@H]1COC(=O)[C@H](C)NC(=O)CC=C[C@@H](C)[C@H](OC)COC(=O)CC=C[C@@H]1C,0.155,0.0447 (inactive),-0.506 (inactive),1.51 (inactive),-0.41 (inactive),0.14,-0.237,1.85,1.81,1.62
CC(CO)N1C(=O)[C@@H]2C3C(=O)OCCC=C[C@H]3OC23C=CCN(c2ccc4ccccc4c2)C(=O)[C@@H]13 (stereo not given in full),-0.758 and -0.416,0.0425 (inactive) and 0.0276 (inactive),0.87 (inactive) and 1.11 (inactive),0.199 (inactive) and 0.756 (inactive),-0.345 (inactive) and 0.0714 (inactive),-0.809 and -0.937,-0.0933 and -0.584,-1.95 and -1.75,-1.23 and -1.14,0.0707 and -0.262
COC(=O)C1=C(C)N(Cc2ccccc2)[C@]23O[C@](C(=O)OC)(C(=O)N2[C@@H]1c1ccccc1)[C@H]1C(=O)N(c2ccccc2)C(=O)[C@H]13,0.115 and 0.0304,-0.123 (inactive) and -0.532 (inactive),-1.18 (inactive),-0.165 (inactive) and 0.472 (inactive),-1.65 (inactive) and -0.623 (inactive),0.32 and 0.436,0.201 and -0.0552,0.718 and 0.667,0.476 and 0.211,0.833 and 1.14
C[C@@H]1CC[C@@H](C(=O)O)N[C@H]1c1ccc(-c2ccco2)cc1,0.266,0.0233 (inactive),-0.778 (inactive),-0.339 (inactive),-0.885 (inactive),0.192,-0.0791,1,0.406,0.611
C#CCCCON=C1C[C@@H](O)[C@@H](O)[C@@H]2[C@@H]3C(=O)N(C4CCCCC4)C(=O)[C@@H]3CC[C@H]12,-0.176,-0.379 (inactive),0.353 (inactive),-0.474 (inactive),-0.236 (inactive),1.03,-0.101,1.06,0.0924,-0.105
CC(CO)N1C(=O)[C@@H]2C3C(=O)OCCC=C[C@H]3OC23C=CCN(CCN2CCOCC2)C(=O)[C@@H]13 (stereo not given in full),-0.0538 and 0.351,-0.0826 (inactive) and 0.0065 (inactive),0.129 (inactive) and 0.971 (inactive),0.317 (inactive) and -0.492 (inactive),0.643 (inactive) and 0.22 (inactive),-0.0427 and 1.12,-0.0719 and 0.0053,-0.674 and 0.148,-0.198 and 0.276,0.521 and 0.746
C=CCN(C(=O)C1N(CCCCCCO)C(=O)C2C(C(=O)O)C3C=CC21O3)C(C)(C)C (stereo not given),-1.54 and -1.09,0.317 (inactive) and 0.148 (inactive),1.99 (inactive) and 1.42 (inactive),0.992 (inactive) and -0.216 (inactive),0.129 (inactive) and 0.453 (inactive),-1.47 and -1.01,-0.251 and -0.278,-3.52 and -3.83,-3.07 and -2.82,-1.68 and -1.49
C=CC[C@H](O)c1ccc(OCCO)cc1,-0.0223 and -0.614,-1.36 (inactive) and -0.878 (inactive),-0.809 (inactive) and -0.0923 (inactive),-0.925 (inactive) and 0.18 (inactive),-0.506 (inactive) and -0.0908 (inactive),-0.893 and -1.41,-0.0371 and -0.497,-0.646 and -1.69,-0.0897 and -1.66,-0.125 and 0.891
